Test results as given in PubChem BioAssay.
Results with a measured potency or affinity are listed apart. Active and inactive are the calls of the source.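 How the source made its calls, unless noted: active means a fitted half-maximal concentration no higher than twice the top valid tested dose, with signal falling as cells die; inconclusive means flat curve between -70% and -30%, or poor fit; inactive means the rest, including signal rising instead of falling.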

How the values were obtained:
[1] = inducers of Cryptococcus neoformans cell lysis, dose response, AK release luminescence, cherry-picks (AID 687000;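 active means fitted dose curve reaches 40% lysis signal rise at or below the highest valid concentration tested for that sample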;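 further: luminescent detection of adenylate kinase leaking from lysed yeast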)
[2] = HepG2 cell cytotoxicity, dose response, cytotoxicity control, cherry-picks, set 2 (AID 687002;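 active means a dose-response fit showing signal loss, with half-maximal concentration no higher than twice the top tested dose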)
[3] = HeLa cell cytotoxicity, dose response, cytotoxicity control, ATP luminescence, cherry-pick samples (AID 687004)

Measured: outcome

Cc1ccc(C2CCN(C(=S)NC3CCCCC3)C2)cc1 (stereo not given)
inactive: all assays above

COc1ccc(N2CCN(C(=O)CSc3ncnc4c3cnn4-c3ccccc3C)CC2)cc1
inactive: all assays above

O=C(CSc1nc(CCC2CCCC2)nc2ccccc12)NCc1ccc2c(c1)OCO2
inactive: all assays above

Fc1cccc(CCN2C(=S)NC[C@@H]2Cc2ccccc2)c1
inactive: all assays above

Cc1ccccc1N(CC(=O)NCCSC1CCCCC1)S(=O)(=O)c1ccccc1
inactive: all assays above

CN1c2ccc(Br)cc2[C@@H]2[C@@H](CCN2C(=O)Cc2cccnc2)[C@@H]1CO
inactive: all assays above

O=C(NC(=S)Nc1ccccc1N1CCOCC1)c1ccccc1F
inactive: all assays above

C[C@@H]1CN([C@H](C)CO)C(=O)CCCn2nncc2CO[C@H]1CN(C)Cc1cccc(C(F)(F)F)c1
inactive: all assays above

CNC[C@H]1Oc2ncc(C#CCC(C)C)cc2C(=O)N([C@H](C)CO)C[C@H]1C
inactive: all assays above

O=C(c1cccs1)N1CCN(c2nc3ccccc3s2)CC1
inactive: all assays above

N#C[C@H]1[C@@H](c2ccccc2)[C@@H](CO)N1C(=O)Cc1ccccc1
inactive: all assays above

Cc1cccc(NC(=O)CN(C)C(=O)C2CCCC2)c1C
inactive: all assays above

CC(C)NC(=O)Nc1ccc2c(c1)C(=O)N([C@H](C)CO)C[C@H](C)[C@H](CN(C)Cc1ccncc1)OCCCC[C@H](C)O2
inactive: all assays above

Cc1ccc(CSc2ncnc3c2cnn3-c2ccccc2)cc1
inactive: all assays above

Cc1ccc(N(C(=O)C2CCC(=O)N2)C2(C(=O)NC3CCCC3)CCCCC2)cc1 (stereo not given)
inactive: all assays above

C[C@@H]1CN([C@H](C)CO)C(=O)Cc2cc(NC(=O)CCCCCC(=O)Nc3ccccc3N)ccc2O[C@H]1CN(C)C(=O)Nc1ccccc1
inactive: all assays above

CCNC(=O)CN(c1ccc(Cl)cc1)S(=O)(=O)c1ccccc1
inactive: all assays above

O=C(Nc1ccc2ncccc2c1)c1ccccc1
inactive: all assays above

Cc1ccc(NC(=O)C2(N3CCC3=O)CCCCC2)cc1
inactive: all assays above

O=C(NC[C@H]1[C@H](c2ccccc2)[C@H](CO)N1C(=O)Cc1cccnc1)C1CCC1
inactive: all assays above

Cc1ccccc1-n1ncc2c(SCC(=O)N3c4ccccc4CC3C)ncnc21 (stereo not given)
inactive: all assays above

Cc1ccc(C)c(NC(=O)C2(C)CCN2C(=O)C(C)C)c1 (stereo not given)
inactive: all assays above

Cc1cccc(C)c1NC(=O)C1(NC(=O)C2CCC(=O)N2)CCCCC1 (stereo not given)
inactive: all assays above

CC(C)C(=O)N1CCC1(C)C(=O)Nc1ccccc1C(C)(C)C (stereo not given)
inactive: all assays above

O=C(C[C@@H]1C=C[C@@H](NC(=O)Nc2cc(F)ccc2F)[C@H](CO)O1)NCCCN1CCOCC1
inactive: all assays above

CC(C)CC#Cc1cnc2c(c1)C(=O)N([C@@H](C)CO)C[C@H](C)[C@H](CN(C)C(=O)c1ccc3c(c1)OCO3)O2
inactive: all assays above

Cc1cc(C)c(NC(=O)CN(C2CCCCC2)C2CCCCC2)c(C)c1
inactive: all assays above

COc1cc(C(=O)NC(=S)Nc2ccccc2N2CCOCC2)cc(OC)c1OC
inactive: all assays above

CC(=O)NC12CC3CC(C1)CC(C(=O)NCC(=O)Nc1c(C)cc(C)cc1C)(C3)C2
inactive: all assays above

CO[C@@H]1CN(C)C(=O)c2cc(NC(=O)C3CCOCC3)ccc2OC[C@H](C)NC[C@@H]1C
inactive: all assays above

O=C(C[C@H]1CC[C@H]2[C@@H](COC[C@H](O)CN2C(=O)Nc2ccc3c(c2)OCO3)O1)N1CCN(c2ccccc2)CC1
inactive: all assays above

COc1ccc(N(C)C(=O)c2cn(CC(C)C)c(=O)c3cc(OC)c(OC)cc23)c(OC)c1
inactive: all assays above

CCc1ccc(NC(=O)[C@H](C)NC(=O)C2CCN(C(=O)[C@@H](N)C(C)C)CC2)cc1
inactive: all assays above

O=C(CSc1ncnc2c1cnn2-c1ccc(F)cc1)NCc1ccc2c(c1)OCO2
inactive: all assays above

CCNC(=O)C[C@H]1CC[C@@H](NC(=O)NC2CCCCC2)[C@H](CO)O1
inactive: all assays above

CC(C)N1C(=O)C2(OCCCO2)c2cc(Br)ccc21
inactive: all assays above

O=C(CN1CCOCC1)N[C@@H]1CC[C@@H](CCNC(=O)C2CCC2)O[C@@H]1CO
inactive: all assays above

CC(C)Sc1nc2ncnc(N)c2[nH]1
inactive: all assays above

CCC(C)(C(=O)Nc1ccccc1C)N(C(=O)CNC(C)=O)c1ccccc1C (stereo not given)
inactive: all assays above

CCN(CC)CC(=O)N(CC(=O)Nc1c(C)cc(C)cc1C)C1CCCCC1
inactive: all assays above

Cc1ccc(C(=O)n2nnc3ccccc32)cc1[N+](=O)[O-]
inactive: all assays above

CCNC(=O)CN(c1ccccc1)S(=O)(=O)c1ccc(Cl)cc1
inactive: all assays above

CC(NC(=O)COc1ccccc1Cl)c1ccccc1 (stereo not given)
inactive: all assays above

C[C@@H]1CN([C@H](C)CO)C(=O)c2cccc(NC(=O)c3ccncc3)c2O[C@H]1CN(C)C(=O)Nc1ccc(C(F)(F)F)cc1
inactive: all assays above

C[C@@H]1CN([C@H](C)CO)C(=O)c2cc(NS(=O)(=O)c3cn(C)cn3)ccc2O[C@@H](C)CCCCO[C@H]1CN(C)C
inactive: all assays above

CN1c2ccc(-c3ccc(F)cc3)cc2[C@@H]2[C@@H](CCN2C(=O)C2CCOCC2)[C@@H]1CO
inactive: all assays above

O=C(C[C@@H]1CC[C@@H](NC(=O)c2cccnc2)[C@@H](CO)O1)NCCN1CCCCC1
inactive: all assays above

CCOC(=O)NCc1ccc2[nH]c(C)cc2c1
inactive: all assays above

CC(C)COc1ccc(CNC(=S)NCc2ccccc2)cc1
inactive: all assays above

Cc1ccc(NC(=O)C2CCC(=O)N2)cc1C (stereo not given)
inactive: all assays above

COc1cccc(CNC(=O)COc2ccc(C(=O)c3ccccc3)cc2)c1
inactive: all assays above

Cc1ccc(NC(=S)NCc2ccc(Cl)cc2)c(OC(F)F)c1
inactive: all assays above

COCCN1C(=O)CCC1(C)C(=O)Nc1c(C)cccc1C (stereo not given)
inactive: all assays above

C[C@H](NC(=O)C[C@H]1CC[C@@H](NC(=O)Cc2ccccn2)[C@@H](CO)O1)c1ccccc1
inactive: all assays above

COCC#Cc1ccc2c(c1)O[C@H](CN(C)S(=O)(=O)c1ccc(OC)cc1)[C@H](C)CN([C@H](C)CO)S2(=O)=O
inactive: all assays above

Cc1noc(C)c1NC(=O)N(C)C[C@H]1Oc2ccc(NC(=O)C3CC3)cc2CC(=O)N([C@@H](C)CO)C[C@H]1C
inactive: all assays above

Cc1cccc(OCC(=O)NCc2ccc(F)cc2)c1
inactive: all assays above

CNC(=O)CN(c1ccccc1)S(=O)(=O)c1ccc(F)cc1
inactive: all assays above

Cc1ccccc1NC(=O)C(NC1CCCCC1)C(C)C (stereo not given)
inactive: all assays above

O=C(C[C@@H]1CC[C@H](NC(=O)Cc2ccccn2)[C@@H](CO)O1)NCCc1ccccc1
inactive: all assays above
